Values joined by “and” are separate entries in the source; they are usually repeats but may differ in a detail not shown here. Equal entries are not always repeated. Hit rate of the full screen: of about 5,500 compounds, about 2,000 (36%) were called active. Another 18% or so got no clear call; they are omitted. Cut-off read from the data, not from the text of the source: active = normalized growth mostly below about 0.91 (no sharp cut-off); inconclusive = no clear call, values can overlap the other calls; inactive = mostly above about 0.92. The list shows a part of the results.
Experiment: chemical genetic growth profiling, strain panel (AID 1159580);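 note: tested at 20 µM; growth read once vehicle control cultures reached saturation at 30 °C; 1 = growth at the plate median or of vehicle wells; lower values mean less growth of the strain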
Conditions: S. cerevisiae deletion strains, growth OD

Measured: normalized growth

Cc1cc(O)c(C=O)c2c1C(=O)Oc1c(COC(=O)/C=C/C(=O)O)c(O)c(C(=O)O)c(C)c1O2
inactive: locus YAL021C, strain ccr4, hits give low values 0.915 | locus YAL030W, strain snc1, hits give low values 0.96 | locus YBL061C, strain skt5, hits give low values 0.96 | locus YBR009C, strain hhf1, hits give low values 0.937 | locus YBR021W, strain FUR4, hits give low values 1.06 | locus YBR023C, strain chs3, hits give low values 0.967 | locus YBR171W, strain sec66, hits give low values 0.983 | locus YBR229C, strain ROT2, hits give low values 0.988 | locus YBR279W, strain paf1, hits give low values 0.933 | locus YCL011C, strain gbp2, hits give low values 0.974 | locus YCL016C, strain dcc1, hits give low values 0.992 | locus YCL029C, strain bik1, hits give low values 0.98 | locus YCL069W, strain vba3, hits give low values 0.973 | locus YCR088W, strain abp1, hits give low values 1.02 | locus YDL005C, strain med2, hits give low values 1.02 | locus YDL035C, strain GPR1, hits give low values 0.929 | locus YDL040C, strain nat1, hits give low values 1 | locus YDL074C, strain BRE1, hits give low values 0.936 | locus YDL101C, strain DUN1, hits give low values 0.959 | locus YDL185W, strain tfp1, hits give low values 0.919 | locus YDL192W, strain arf1, hits give low values 0.95 | locus YDR001C, strain nth1, hits give low values 0.998 | locus YDR101C, strain arx1, hits give low values 0.977 | locus YDR137W, strain rgp1, hits give low values 1.04 | locus YDR150W, strain NUM1, hits give low values 0.951 | locus YDR159W, strain sac3, hits give low values 0.981 | locus YDR195W, strain ref2 1.1 | locus YDR297W, strain sur2, hits give low values 0.957 | locus YDR318W, strain mcm21, hits give low values 0.991 | locus YDR335W, strain msn5, hits give low values 0.943 | locus YDR388W, hits give low values 0.992 | locus YDR392W, strain spt3, hits give low values 0.813 | locus YDR502C, strain sam2, hits give low values 0.96 | locus YEL003W, strain gim4, hits give low values 0.977 | locus YEL037C, strain rad23, hits give low values 0.939 | locus YEL061C, strain CIN8 (second series), hits give low values 0.993 | locus YEL061C, strain CIN8, hits give low values 0.97 | locus YER016W, strain bim1, hits give low values 1.03 | locus YER110C, hits give low values 0.981 | locus YER155C, strain BEM2 (second series), hits give low values 1.01 | locus YER155C, strain BEM2, hits give low values 1 | locus YER167W, strain BCK2, hits give low values 1.01 | locus YGL078C, strain dbp3, hits give low values 0.969 | locus YGL086W, strain mad1, hits give low values 0.971 | locus YGL167C, strain pmr1, hits give low values 0.993 | locus YGL227W, strain vid30, hits give low values 1.02 | locus YGL240W, strain doc1, hits give low values 1.06 | locus YGL248W, strain PDE1, hits give low values 0.947 | locus YGR135W, strain pre9, hits give low values 0.958 | locus YGR252W, strain gcn5, hits give low values 1.12 | locus YHR013C, strain ard1, hits give low values 0.877 | locus YHR030C, strain SLT2, hits give low values 0.973 and 0.971 | locus YHR079C, strain IRE1 (second series), hits give low values 0.994 | locus YHR079C, strain IRE1, hits give low values 0.985 | locus YHR094C, strain hxt1, hits give low values 0.994 | locus YHR129C, strain ARP1, hits give low values 0.937 | locus YHR200W, strain rpn10, hits give low values 0.976 | locus YIL066C, strain RNR3, hits give low values 0.896 | locus YIL073C, strain SPO22, hits give low values 0.898 | locus YIL125W, strain kgd1, hits give low values 0.969 | locus YIR030C, strain dcg1, hits give low values 0.993 | locus YJL092W, strain hpr5, hits give low values 0.952 | locus YJL095W, strain BCK1 (second series), hits give low values 0.961 | locus YJL095W, strain BCK1, hits give low values 0.904 and 0.959 | locus YJL115W, strain asf1, hits give low values 1 | locus YJL129C, strain trk1, hits give low values 1.08 | locus YJL134W, strain LCB3, hits give low values 0.978 | locus YJL154C, strain vps35, hits give low values 0.992 | locus YJL164C, strain tpk1, hits give low values 0.935 | locus YJL166W, strain qcr8, hits give low values 0.947 | locus YJL168C, strain set2, hits give low values 0.974 | locus YJL187C, strain SWE1 (second series), hits give low values 0.879
active: locus YAL026C, strain drs2, hits give low values 0.841 | locus YBR231C, strain swc5, hits give low values 0.885 | locus YCL061C, strain MRC1, hits give low values 0.912 | locus YDR069C, strain doa4, hits give low values 0.883 | locus YDR162C, strain NBP2, hits give low values 0.808 | locus YDR334W, strain swr1, hits give low values 0.891 | locus YER015W, strain faa2, hits give low values 0.874 | locus YER111C, strain swi4, hits give low values 0.906 | locus YFR010W, strain ubp6, hits give low values 0.873 | locus YGL173C, strain kem1, hits give low values 0.856 | locus YGL253W, strain hxk2, hits give low values 0.787 | locus YGR229C, strain SMI1, hits give low values 0.734 | locus YHR027C, strain rpn1, hits give low values 0.761 | locus YHR142W, strain chs7, hits give low values 0.852

— PubChem BioAssay AID1159580 (chemical genetic matrix, 2015)
